SMILES strings stand for the structures. Inconclusive results are not listed. Entries that show only a call come without a potency. Values without a mark were called inactive. Calls of active or inactive are those of the source. The call rests on the fitted dose curve.

The assay in a line: cAMP Responsive Elements (CRE) small molecule agonists, cell-based qHTS assay (AID 1963590). To be noted: CRE-bla HEK293T, beta-lactamase FRET ratio, 3 h; series mostly up to 92.4 µM. From the text: U.S. Tox21 Program National Center for Advancing Translational Sciences [NCATS] Division of Preclinical Innovation [DPI] U.S. Environmental Protection Agency [EPA] National Institutes of Environmental Health Sciences [NIEHS] National Toxicology Program [NTP] U.S. Food and Drug Administration [FDA] Tox21 Assay Overview: CREB (cyclic-AMP Responsive Element Binding Protein) is a cellular transcription factor. It binds to certain DNA sequences called cAMP Responsive Elements (CRE) and regulates the transcription of the genes. […] This cell line can be used to find agonists/antagonists of the cyclic AMP signaling pathway. The activation of the report gene under culture conditions can be detected by fluorescence intensity. This cell line has been used to screen the Tox21 10K compound library to identify agonists that induce oxidative stress.
Tox21 Assay Protocol Summary: CRE-bla Hek 293T cells were suspended in assay medium (DMEM containing 10% dialyzed FBS, 0.1 mM NEAA, 1 mM sodium pyruvate and 25 mM HEPES) and dispensed at 2,000 cells/5 uL /well into 1536-well black wall/clear bottom plates using a Multidrop Combi (ThermoFisher Scientific, Waltham, MA) dispenser. After the assay plates were incubated at 37 C/5% CO2 for 18 hrs, 23 nL of compounds dissolved in DMSO, positive controls or DMSO only was transferred to the assay plate by a pintool workstation (Kalypsys, San Diego, CA). After the plates were incubated at 37 C/5% CO2 for 3 hrs, 1 uL of LiveBLAzer B/G FRET substrate (Invitrogen, Carlsbad, CA) was added to each well using Bioraptr Flying Reagent Dispenser (FRD, Aurora Discovery, San Diego, CA). The plates were incubated at room temperature for 2 h.
In general terms: Quantitative high-throughput screening tests each substance at several concentrations.
For `CCC(OCCCOC)OC(C)=O` (stereo not given), the Potency result was “inactive”. The same measure, in the same setting: as for `CCC/C=C/C=O`, the entry is “inactive”; as for `[K+]`, “inactive”.

With `CCCCCCCC(OC)OC`, the Potency result is “inactive”. On to `CC[N+](C)(C)c1cccc(O)c1`, for which the Potency entry is “inactive”. In the case of `COC(=O)CC(C(C)=O)C(=O)OC` (stereo not given), the Potency entry is “inactive”. In the case of `NC(=O)c1ncn([C@@H]2O[C@H](CO)[C@@H](O)[C@H]2O)c1O`, the Potency entry was “inactive”. Consider `O=C(Oc1ccccc1)c1ccc(O)cc1`, for which the Potency entry is “inactive”. `CO[Si](CCCNCCN)(OC)OC`: the Potency entry was “inactive”. On the same count and under the same terms, the entry for `COc1ccc(OC)c(C(O)CNC(=O)CN)c1` (stereo not given) is “inactive”.

With `C=CC(C)(O)CCC=C(C)C` (stereo not given), the Potency entry is “inactive”. Consider `CCC(C)(Oc1ccc(C2(c3ccc(OC(C)(CC)C(=O)O)cc3)CCCCC2)cc1)C(=O)O` (stereo not given), for which the Potency result was “inactive”. The same measure, in the same setting: the entry for `CCCC(=O)OCC(COC(=O)CCC)OC(=O)CCC` is “inactive”. Consider `O=CC1CC=CCC1` (stereo not given), for which the Potency entry is “inactive”. On to `O=C(O)CNC(=O)c1ccc(CO)o1`, for which the Potency entry was “inactive”.

With `CCCCCC=O`, the Potency entry is “inactive”. The same measure, in the same setting: as for `Clc1ccc2c(Cl)ccnc2c1`, the entry is “inactive”; as for `CCCCNc1ccccc1`, “inactive”; as for `O=S(=O)(O)c1ccccc1`, “inactive”.

On to `CC(C)=O`, for which the Potency entry is “inactive”. The same measure, in the same setting: as for `O=S(=O)(O)c1cccc2c(S(=O)(=O)O)cccc12`, the entry is “inactive”. Regarding `CC(=O)NCc1c(I)c(NC(C)=O)c(I)c(C(=O)O)c1I`, the Potency result was “inactive”. Consider `CC1CC(=O)CC(C)(C)C1` (stereo not given), for which the Potency result is “inactive”. Turning to `CN1C(CCl)Nc2cc(Cl)c(S(N)(=O)=O)cc2S1(=O)=O` (stereo not given), the Potency result is “inactive”. Regarding `O=S(=O)(O)c1ccc2c(N=Nc3ccc(S(=O)(=O)O)c4ccccc34)c(O)c(S(=O)(=O)O)cc2c1`, the activation is -1.25% [at 8.39 µM].

Consider `CC(=O)Nc1c(I)cc(I)c(C(=O)O)c1I`, for which the Potency entry was “inactive”. The same measure, in the same setting: the entry for `CCOc1cc(NC(C)=O)ccc1C(=O)OC` is “inactive”; for `Brc1cc(Br)cc(Br)c1` it is “inactive”; for `CCC(=O)c1ccc(O)cc1` it is “inactive”. As for `COC(C)(C)CCO`, the Potency entry was “inactive”.

As for `COc1ccc(N=[N+]([O-])c2ccc(OC)cc2)cc1`, the Potency entry was “inactive”.

Turning to `CCCCC(CC)COCCO` (stereo not given), the Potency result is “inactive”.

Regarding `CNC(=O)NC`, the Potency entry is “inactive”. On the same count and under the same terms, as for `c1ccc2cnccc2c1`, the entry is “inactive”; as for `Cn1cnc2c(F)c(Nc3ccc(Br)cc3Cl)c(C(=O)NOCCO)cc21`, “inactive”; as for `CCOC(/C=C(\C)CCC=C(C)C)OCC`, “inactive”. On the same count and under the same terms, the entry for `C=COCCCC` is “inactive”. For the compound `Nc1nnnn1-c1ccccc1`, the Potency result was “inactive”. Consider `CC(C)(C)C(=O)C(Oc1ccc(Cl)cc1)n1ccnc1` (stereo not given), for which the Potency result is “inactive”. With `O=C(c1ccc2c(c1)C(=O)OC2=O)c1ccc2c(c1)C(=O)OC2=O`, the Potency entry is “inactive”.
